Reference: PubChem BioAssay (NCI)
The panel holds about 83,000 compounds, 20% with a hit somewhere; the sample as a whole holds those more often.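 Method: cells in 96-well plates; compound added at one concentration; 48 h incubation; percent growth measured; values under 10 scored active.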 A number with no mark means an inactive call. Active and inactive are the calls of the source.

Experiments:
Test in all cases: NCI-60 one-dose screen, 48 h (100 = growth as untreated, 0 = no growth, -100 = all killed)
Settings in all cases: 10 µM unless noted
HT29 colon = tested on: HT29 colon
SNB-75 CNS = tested on: SNB-75 CNS
SNB-19 CNS = tested on: SNB-19 CNS
U251 CNS = tested on: U251 CNS
PC-3 prostate = tested on: PC-3 prostate
SK-MEL-5 melanoma = tested on: SK-MEL-5 melanoma
UACC-62 melanoma = tested on: UACC-62 melanoma
LOX IMVI melanoma = tested on: LOX IMVI melanoma
SK-MEL-28 melanoma = tested on: SK-MEL-28 melanoma
SK-MEL-2 melanoma = tested on: SK-MEL-2 melanoma
EKVX NSCLC = tested on: EKVX NSCLC
SN12C renal = tested on: SN12C renal
UO-31 renal = tested on: UO-31 renal
TK-10 renal = tested on: TK-10 renal
ACHN renal = tested on: ACHN renal
CAKI-1 renal = tested on: CAKI-1 renal
CCRF-CEM leukemia = tested on: CCRF-CEM leukemia
MOLT-4 leukemia = tested on: MOLT-4 leukemia
A498 renal = tested on: A498 renal

Row | SMILES | growth (HT29 colon) | growth (SNB-75 CNS) | growth (SNB-19 CNS) [%] | growth (U251 CNS) | growth (PC-3 prostate) | growth (SK-MEL-5 melanoma) | growth (UACC-62 melanoma) | growth (LOX IMVI melanoma) | growth (SK-MEL-28 melanoma) | growth (SK-MEL-2 melanoma) [%] | growth (EKVX NSCLC) | growth (SN12C renal) | growth (UO-31 renal) | growth (TK-10 renal) | growth (ACHN renal) | growth (CAKI-1 renal) | growth (CCRF-CEM leukemia) | growth (MOLT-4 leukemia) | growth (A498 renal)
1 | CC1=C(C(=O)OCc2ccccc2)C(c2ccc3c(c2)OCO3)n2c(nc3ccccc32)N1 (centres undefined) | 14.4% | -6.67% (active) | 41.6 | 36.3% | 41.1% | 25.5% | 46.2% | 34.6% | 61.8% | 47.8 | 64.4% | 47.6% | 51.1% | 65.6% | 38.4% | 34.3% | 24.9% | 37.1% | 
2 | O=c1ccc2c(ccc3ncccc32)o1 | 99.9% | 105% | 118 | 109% | 94.3% | 95% | 112% | 102% | 113% | 112 | 118% | 106% | 77.1% | 105% | 95.6% | 90% | 104% | 92.7% | 81.8%
3 | Cc1nn(-c2ccccc2)c(Oc2ccccc2)c1/C=N/NC(=O)Cn1c(=O)sc2ccccc21 | 46.8% | 48.6% | 61.1 | 51.3% | 44.5% | -47.7% (active) | 52.1% | 48.7% | 87.5% | 42.6 | 33.3% | 61.4% | 35% | 60.7% | 47.2% | 33.4% | 49.9% | 10.3% | 45.6%
4 | Cn1cc(-c2nc(-c3c[nH]c4c(Cl)nccc34)cs2)c2ccccc21 | 83.5% | 108% | 94.5 | 86.3% | 86.1% | 91.2% | 97.5% | 102% | 108% | 99.2 | 86.7% | 94.5% | 94.6% | 81.2% | 107% | 87% | 92.3% | 83.9% | 77.8%
5 | COc1cc(-c2c(-c3ccccc3)c[nH]c2C(=O)NCCCO)c(OC)c2c1OCO2 | 106% | 92.9% | 97.5 | 104% | 99.1% | 99.1% | 93.7% | 99.5% | 107% | 109 | 99.2% | 97.1% | 85.7% |  | 98.9% | 91.1% | 88.8% | 92.5% | 74.6%
6 | COc1ccc(-c2nc3cc(C(=O)NC4CCCCC4)ccc3n2C2CCCCC2)cc1 | 38.3% | 91.6% | 109 | 91.5% | 95.8% | 65.3% | 95.3% | 76.9% | 100% | 92.4 | 69.2% | 96.4% | 82.6% | 91.5% | 87% | 89.2% | 94.4% | 74.5% | 103%
7 | COC12C=C/C(=C(/C(=O)OCc3ccccn3)C(=O)CCCCCCCCC3(OC)C=C/C(=C(/C(=O)OCc4ccccn4)C(=O)CCCCCCCC1)O3)O2 | 3.23% (active) | 1.28% (active) | 12.5 | -25.6% (active) | -37.4% (active) | -83.3% (active) | -52.5% (active) | -69.6% (active) | -11.1% (active) | 10.8 | -9.9% (active) | -22.2% (active) | -45.7% (active) | 4.32% (active) | -14.9% (active) | -4.53% (active) | 0.645% (active) | 0.868% (active) | -86.3% (active)
8 | COc1ccc(/C=N\NC(=O)c2ccc3nc(-c4ccc(Cl)cc4)[nH]c3c2)cc1 | 21.9% | 91.9% | 24.2 | 7.96% (active) | -4.4% (active) | 33.7% | 30.9% | 0.882% (active) | 12.5% | 64.1 |  | 6.24% (active) | 81.9% | 39.1% | 21.9% | 60.5% | 65.3% | 68.2% | 66.6%
